# Test results taken from publication PMC4336329 (PLoS ONE, 2015).
# Screen size: about 310,000 compounds; about 14,000 (4.5%) showed an effect of 50% or more. The effect is printed as a negative number. This excerpt belongs to a sample that is enriched for strong results.
# Biological target: human ether-à-go-go-related gene (hERG) potassium channel (human, UniProt Q12809)
# Assay: primary screen, population patch clamp on CHO cells stably expressing hERG; higher = less effect of the substance
# 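Further: peak tail current of the secondary pulse compared with the same well before compound.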
# human ether-à-go-go-related gene (hERG) potassium channel, sequence (Q12809 whole entry, looked up): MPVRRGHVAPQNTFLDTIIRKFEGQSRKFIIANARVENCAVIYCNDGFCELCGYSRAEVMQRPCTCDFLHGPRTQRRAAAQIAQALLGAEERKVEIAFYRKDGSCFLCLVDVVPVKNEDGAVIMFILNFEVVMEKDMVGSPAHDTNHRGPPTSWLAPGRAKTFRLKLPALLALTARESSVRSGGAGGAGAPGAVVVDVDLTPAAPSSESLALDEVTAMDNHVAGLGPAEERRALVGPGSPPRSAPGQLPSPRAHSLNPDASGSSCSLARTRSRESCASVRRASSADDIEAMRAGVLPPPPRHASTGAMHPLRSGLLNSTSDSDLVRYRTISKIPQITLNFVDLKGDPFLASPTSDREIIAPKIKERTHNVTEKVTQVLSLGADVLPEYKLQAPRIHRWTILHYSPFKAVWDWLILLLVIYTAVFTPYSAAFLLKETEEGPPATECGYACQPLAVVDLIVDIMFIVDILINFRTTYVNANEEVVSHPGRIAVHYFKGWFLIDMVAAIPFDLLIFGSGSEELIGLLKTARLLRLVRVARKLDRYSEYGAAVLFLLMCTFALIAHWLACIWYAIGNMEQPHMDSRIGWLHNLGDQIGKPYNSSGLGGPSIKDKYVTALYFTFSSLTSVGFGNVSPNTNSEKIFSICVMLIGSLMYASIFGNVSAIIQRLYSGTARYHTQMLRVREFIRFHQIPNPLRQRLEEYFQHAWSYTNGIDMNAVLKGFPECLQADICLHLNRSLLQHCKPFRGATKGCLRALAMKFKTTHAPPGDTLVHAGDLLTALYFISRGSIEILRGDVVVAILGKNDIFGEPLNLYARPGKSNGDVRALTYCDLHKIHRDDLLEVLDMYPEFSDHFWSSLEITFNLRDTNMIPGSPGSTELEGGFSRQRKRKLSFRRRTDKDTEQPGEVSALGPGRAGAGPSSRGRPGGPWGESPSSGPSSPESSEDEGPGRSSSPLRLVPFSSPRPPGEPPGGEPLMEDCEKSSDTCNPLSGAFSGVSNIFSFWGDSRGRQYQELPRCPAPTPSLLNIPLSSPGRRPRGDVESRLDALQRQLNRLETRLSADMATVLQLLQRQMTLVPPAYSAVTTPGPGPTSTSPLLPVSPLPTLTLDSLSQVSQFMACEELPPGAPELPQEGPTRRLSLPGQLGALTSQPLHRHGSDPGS
row,SMILES,"hERG current change (%, negative = inhibition) at 10uM [%]"
1,CC(=O)c1cccc(CN2CCC(n3nccc3NC(=O)CCOc3ccccc3)CC2)c1,-3.2
2,Cc1cc(Cl)ccc1OCCCC(=O)NNC(=O)c1ccncc1,-30.2
3,COc1cc(S(=O)(=O)N(Cc2cccnc2)Cc2ccco2)ccc1-n1cnnn1,-52.3
4,Br.COc1ccc(C(=O)CN2CCCCC2)cc1,7.07
5,COc1ccccc1C(=O)N/C(=C\c1ccc(Br)cc1)C(=O)N1CCCC1,-48.6
6,O=C(C1=C[C@H](c2csc3ccccc23)C[C@H](OCc2ccc(CO)cc2)O1)N1CCN(Cc2ccc3c(c2)OCO3)CC1,12.4
7,O=C(c1cccc(S(=O)(=O)N2CCOCC2)c1)N(Cc1ccco1)Cc1cccs1,-68.5
8,CCn1cc(C(=O)O)c(=O)c2cc(F)c(N3CCN(S(=O)(=O)c4ccc(NC(=O)OC)cc4)CC3)cc21,21.8
9,O=C(CSc1ncn[nH]1)N1CCN(c2nnc(-c3ccccc3)c3ccccc23)CC1,-0.967
10,Cc1sc2ncnc(NCCCn3ccnc3)c2c1C,-46.1
11,O=C(NCCN1CCOCC1)c1cc([N+](=O)[O-])ccc1Cl,6.5
12,CN(CC(=O)Nc1cccc(F)c1)C(=O)/C=C/c1cc(Br)ccc1OC(F)F,-54.8
13,CC(=O)c1sc(NC(=O)CCS(=O)(=O)c2ccccc2)nc1C,8.51
14,COc1ccc(OC)c(C2C3CN(C(C)C)CC=C3C(C#N)=C(N)C2(C#N)C#N)c1 (centres unmarked),-16.2
15,Cn1ccnc1COc1ccc(C=O)cc1,10.4
16,COc1ccc(CN2CC(C(=O)NCCCOC(C)C)CC2=O)cc1 (centres unmarked),0.406
17,OCCC1CN(Cc2nc(-c3ccccc3)cs2)CCN1CCc1ccccc1 (centres unmarked),-77.8
18,CC(=O)/C=C(\C)Nc1ccc(-c2cnc(-c3ccccc3)o2)cc1,-4.59
19,O=C(c1cc(COc2ccc(F)cc2F)on1)N1CCN(C2CCCC2)C(=O)C1,-25.8
20,COc1cc(C(=O)NCCCN(C)C)ccc1OCC(=O)Nc1cccc(C(F)(F)F)c1,-59.1
21,O=C(CCC(F)(F)F)N1CCCC(N2CCN(c3cccc(Cl)c3)CC2)C1 (centres unmarked),-46.8
22,CC1CCN(CCCCOc2cccc(C(C)C)c2)CC1.O=C(O)C(=O)O,-71.7
23,CCOC(=O)C1(CCOc2ccccc2)CCN(Cc2ccc(OC)cc2)CC1,-75.1

row,SMILES,"hERG current change (%, negative = inhibition) at 10uM [%]"
1,COCCNC(=O)Cn1cc(C(=S)N2CCCCC2)c2ccccc21,18.7
2,CCOC(=O)c1c(C)sc(Sc2ccc(Cl)cc2[N+](=O)[O-])c1OC,11.3
3,CCOc1cc(/C=N/NC(=O)c2ccc(CN3CCOCC3)cc2)ccc1OC,-19.1
4,O=C(Nc1ccccc1)/C(=C/c1cccnc1)NC(=O)c1ccco1,-4.49
5,Cc1ccccc1Nc1c(-c2ccc(N3CCOCC3)cc2)nc2cnccn12,-1.1
6,CNC(=O)NC(=O)COC(=O)c1n[nH]c2ccccc12,16.5
7,O=C(CN1C(=O)CSc2ncccc21)N1CCOCC1,-6.66
8,COc1ccc(C(=O)N2CCN(c3ccc(NC(=O)c4cccnc4)cc3)CC2)cc1,-53.7
9,CCCOc1ccccc1N/C(=N\S(=O)(=O)c1ccc(C)cc1)Nc1nc(C)cc(C)n1,26.1
10,Cl.OC1(c2ccc(F)cc2)CCN(Cc2ccccc2)C1 (centres unmarked),-15.1
11,O=C(Nc1cccnc1)Nc1ccc(F)c(Cl)c1,-36.8
12,N#CC(=C=[N-])c1nc2ccccc2nc1-[n+]1ccccc1,-2.11
13,Cc1ccccc1NC(=O)C1=CC=CN2CCS(=O)(=O)N=C12,-11.7
14,COc1ccc(/C=C/C(=O)Nc2nc(N)n(-c3ccccc3)n2)cc1,-53
15,CC1CN(Cc2cc(=O)oc3cc(O)ccc23)CC(C)O1 (centres unmarked),-23.3
16,CC(=O)n1cc([C@H]2C=C(C(=O)Nc3ccccc3)O[C@@H](OCc3ccc(CO)cc3)C2)c2ccccc21,-2.85
17,Cc1cc2cc3c(cc2nc1SCC(=O)N1CCOCC1)OCO3,2.58
18,O=C(CSc1ncccc1C(=O)O)c1ccccc1,6.47
19,Cc1c(NC(=O)COC(=O)c2cc3c4ccccc4n(C)c3s2)c(=O)n(-c2ccccc2)n1C,-11.8
20,COC(=O)c1c(C)oc(C)c(C(=O)OC)c1=O,5.25
21,COc1ccc(NS(=O)(=O)c2cc(-c3cnc(C4CC4)o3)ccc2C)cc1,6.02
22,N#Cc1c(N)sc2c1CCN(CCc1ccccc1)C2,-50.5
23,Clc1ccc(SCCn2ccnc2)cc1,-1.48

row,SMILES,"hERG current change (%, negative = inhibition) at 10uM [%]"
1,Cc1cc(C)c2oc(=O)cc(CN3CCN(Cc4ccccc4)CC3)c2c1,-33.2
2,Fc1ccc(C2c3cccn3CCN2C(=S)Nc2cccc(Br)c2)cc1 (centres unmarked),19.4
3,CCN1CCN(Cc2cccnc2)CC1,17.1
4,COc1ccc(CCN(C)Cc2c(F)cccc2F)cc1OC,-25.6
5,COc1ccc(N2CCN(C(=O)CCN3C(=O)C4C5C=CC(C5)C4C3=O)CC2)cc1 (centres unmarked),-0.214
6,Cc1ccc(NC(=O)C/C(N)=N/OC(=O)Nc2ccc(C)c(Cl)c2)cc1,4.56
7,Cc1ccc(N(Cc2ccccc2)C(=O)c2ccc(S(=O)(=O)N3CCOCC3)cc2)cc1,-28.5
8,COC(=O)CN(c1cccc(C(C)=O)c1)S(C)(=O)=O,9.02
9,O=C(CCc1nnc2ccc(NCc3ccco3)nn12)Nc1ccc(F)cc1,-9.82
10,CC(C)N1CCC2(CC1)N=C(c1ccc3c(c1)OCO3)CC(c1cc(Cl)ccc1O)N2 (centres unmarked),-67.1
11,COc1ccc(C(=O)C2CCCN(Cc3cnc(C)s3)C2)cc1OC (centres unmarked),-5.12
12,Cc1cc(CN2CCN(CC(=O)Nc3cc(C(F)(F)F)ccc3-n3cncn3)CC2)no1,-69.8
13,CN(C)CCN(Cc1ccco1)S(=O)(=O)c1ccc(-c2ccc(=O)[nH]n2)s1,-64.4
14,CSc1ccc(CNC(=O)C2CCC(=O)N(Cc3cccc(F)c3)C2)cc1 (centres unmarked),-62.4
15,CCOC(=O)c1[nH]ncc1CN1CCCC(C(=O)c2ccc(SC)cc2)C1 (centres unmarked),-73
16,CN1CCN(CC(=O)Nc2nc3ccccc3s2)CC1.O=CO,-5.53
17,CCN1CCN(Cc2ccc(NC(=O)c3ccc(C)c(NC(=O)N4CCNC4=O)c3)cc2C(F)(F)F)CC1.O=C(O)C(F)(F)F,3.66
18,Cc1cc(NC(=O)CN2CCCC(C)C2)no1.O=C(O)C(=O)O (centres unmarked),10.7
19,CC1=C(C)CC(C(=O)NNC(=O)c2cccc(Cl)c2)C(C(=O)O)C1 (centres unmarked),12.3
20,CO[C@@]1(NC(=O)CSCC#N)C(=O)N2C(C(=O)[O-])=C(CSc3nnnn3C)CS[C@@H]21.[Na+],4.09
21,Cn1cnnc1SCCNS(=O)(=O)c1ccccc1,10.8
22,C/C(=N/NC(=O)c1ccco1)c1cccc(NC(=O)c2ccc(C)o2)c1,-45.4
23,O=C(OCC(=O)N1N=C(c2ccc(Cl)cc2)CC1c1ccco1)c1ccco1 (centres unmarked),27.4

row,SMILES,"hERG current change (%, negative = inhibition) at 10uM [%]"
1,Cl.Nc1nc(N2CCN(C(=O)c3ccco3)CC2)nc2ccccc12,-49.4
2,COc1ccc(C[C@H]2CN3C(=NC[C@H]3Cc3ccccc3)N2CCNC(=O)c2ccc(C)c(Br)c2)cc1,-69
3,c1csc(CNc2ncnc3ccc(-c4ccoc4)cc23)c1,-13.4
4,CCOc1ccc2nc(C)cc(C(=O)O)c2c1,-2.09
5,Cc1ccccc1NC(=O)c1cccc(Cn2cc(Br)c([N+](=O)[O-])n2)c1,-3.63
6,Oc1cccc(Nc2ncnc3ccccc23)c1,3.18
7,COc1cccc(C2c3[nH]c4ccccc4c3CCN2Cc2cccc(C)n2)c1 (centres unmarked),-26.6
8,O=C(CC1C(=O)NCCN1CC(c1ccccc1)c1ccccc1)NCC1CCOCC1 (centres unmarked),6.24
9,O=C(CCNc1cc(Cl)cc(Cl)c1)c1ccco1,-4.77
10,CC(=O)N1CCN(C2=NC(=O)/C(=C\c3cccs3)S2)CC1,-37.1
11,CN1CCN(C(=O)c2ccc(CSc3nc4ccncc4n3Cc3ccc(F)cc3)cc2)CC1,0.727
12,CCN1C(=O)c2cccc3c(NC(=O)c4ccccc4)ccc1c23,9.37
13,Cl.OCCN1CCN(CCOc2ccccc2-c2ccccc2)CC1,-24.1
14,Cc1cccc(-n2ncc3c2CCCC3NC(=O)CCc2ccncc2)c1C (centres unmarked),4.95
15,CC(=O)Nc1cc(C(=O)NCCN2CCN(Cc3ccccc3)CC2)ccc1Sc1ccc(C)cc1,-63.6
16,Brc1cccc(-c2nnc3sc(CNCc4ccco4)cn23)c1,-60.3
17,COC(=O)c1c(NC(=O)Cc2ccccc2)sc2c1CCN(C(C)C)C2.Cl,-61.4
18,COc1ccc(NC(=O)CSc2nnc(CNC(=O)COc3ccc(Cl)cc3)o2)c(OC)c1,-12.9
19,O=C(/C=C/c1cccc([N+](=O)[O-])c1)NCCSCc1cccc(Cl)c1,-18.9
20,O=C(Cn1cc2c(n1)CCCC2)NC1CCN(Cc2ccccc2)CC1,-8.32
21,COc1ccc(/C=C/C(=O)c2ccc(NC3=NCCCS3)cc2)cc1OC,-37.7
22,COc1ccc(CCNc2c3ccccc3nc3ccccc23)cc1OC.Cl,-69.7
23,CCOC(=O)N1CCN(C(=O)CSCC(=O)Nc2nc(-c3ccccc3)cs2)CC1,-50.5
